Results taken from the supplement of paper PMC4206461.
Unmarked numbers belong to inactive results.

These compounds were tested on Pseudomonas aeruginosa PA14 dppA1-A5 penta mutant + pBBR5.DppA1 (PA14_58350) (assay: respiration area under curve with compound as sole nitrogen source, 24 h (OmniLog AUC (arbitrary units)); higher = more respiration / better utilisation as nitrogen source, active = 2000 or more).
Protocol: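 Biolog Phenotype MicroArray plates PM6-PM8: each di/tripeptide is the sole nitrogen source. Tetrazolium reduction was read in the OmniLog for 24 h at 37°C and summarised as area under the respiration curve (arbitrary units). Values below 2000 count as no respiration. Strain is the SBP penta mutant complemented with DppA1 on a plasmid under its native promoter. Lys/His/Cys peptides are excluded.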

| SMILES | respiration area under curve |
| --- | --- |
| NC(=O)CC[C@H](NC(=O)[C@@H](N)CC(=O)O)C(=O)O (plate: PM8) | 7700 (active) |
| CC(C)[C@H](N)C(=O)N[C@@H](CCCN=C(N)N)C(=O)O (plate: PM7) | 12100 (active) |
| NC(=O)CC[C@H](N)C(=O)N[C@@H](CCC(=O)O)C(=O)O (plate: PM8) | 7630 (active) |
| N[C@@H](CCC(=O)O)C(=O)N[C@@H](Cc1c[nH]c2ccccc12)C(=O)O (plate: PM6) | 1820 |
| CC(C)C[C@H](NC(=O)[C@@H](N)[C@@H](C)O)C(=O)O (plate: PM7) | 4760 (active) |
| CC[C@H](C)[C@H](N)C(=O)NCC(=O)O (plate: PM6) | 2560 (active) |
| O=C(O)CC(NC(=O)C1CCCN1)C(=O)O (stereo not drawn) (plate: PM7) | 2970 (active) |
| N[C@@H](CO)C(=O)N[C@@H](CO)C(=O)O (plate: PM7) | 6490 (active) |
| NC(=O)C[C@H](NC(=O)[C@@H](N)CO)C(=O)O (plate: PM8) | 10900 (active) |
| NCC(=O)N[C@@H](CC(=O)O)C(=O)O (plate: PM8) | 4090 (active) |
| CC[C@H](C)[C@H](NC(=O)[C@@H](N)Cc1ccccc1)C(=O)O (plate: PM7) | 7890 (active) |

What follows are compounds tested on Pseudomonas aeruginosa PA14 wild type in the same assay as above.
Protocol: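 Biolog Phenotype MicroArray plates PM6-PM8: each di/tripeptide is the sole nitrogen source (IF-0 medium with succinate/ferric citrate and dye mix A). Tetrazolium reduction was read in the OmniLog every 15 min for 24 h at 37°C and summarised as area under the respiration curve (arbitrary units). The paper counts values below 2000 as no respiration and above 8000 as solid respiration. Replicate datasets are averaged.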

| SMILES | respiration area under curve |
| --- | --- |
| NC(=O)CC[C@H](NC(=O)[C@@H](N)CC(=O)O)C(=O)O (plate: PM8) | 9700 (active) |
| NC(=O)CC[C@H](NC(=O)[C@@H](N)CCCN=C(N)N)C(=O)O (plate: PM6) | 9850 (active) |
| C[C@@H](N)C(=O)NCC(=O)O (plate: PM8) | 6030 (active) |
| CC(C)C[C@H](N)C(=O)N[C@H](C(=O)O)C(C)C (plate: PM7) | 9910 (active) |
| CC[C@H](C)[C@H](NC(=O)CNC(=O)CN)C(=O)O (plate: PM8) | 10400 (active) |
| NCC(=O)N1CCC[C@H]1C(=O)O (plate: PM6) | 9130 (active) |
| C[C@H](N)C(=O)N[C@@H](CC(=O)O)C(=O)O (plate: PM8) | 10500 (active) |
| NC(N)=NCCC[C@H](NC(=O)[C@@H](N)CCCN=C(N)N)C(=O)O (plate: PM6) | 10100 (active) |
| CC(C)[C@H](N)C(=O)N[C@H](C(=O)O)C(C)C (plate: PM7) | 9240 (active) |
| N[C@@H](CC(=O)O)C(=O)NCC(=O)O (plate: PM8) | 4290 (active) |
| N[C@@H](CO)C(=O)N[C@@H](Cc1ccc(O)cc1)C(=O)O (plate: PM7) | 6130 (active) |
| O=C(O)CC(NC(=O)C1CCCN1)C(=O)O (stereo not drawn) (plate: PM7) | 4460 (active) |
| NC(N)=NCCC[C@H](N)C(=O)N[C@@H](CC(=O)O)C(=O)O (plate: PM6) | 9430 (active) |
| N[C@@H](Cc1c[nH]c2ccccc12)C(=O)N[C@@H](Cc1c[nH]c2ccccc12)C(=O)O (plate: PM7) | 1430 |
| C[C@@H](NC(=O)CN)C(=O)O (plate: PM8) | 5060 (active) |
| CC(C)C[C@H](NC(=O)[C@@H]1CCCN1)C(=O)O (plate: PM7) | 7810 (active) |
| CC(C)[C@H](NC(=O)[C@@H](N)CCCN=C(N)N)C(=O)O (plate: PM6) | 8950 (active) |
| N[C@@H](CO)C(=O)N[C@@H](CO)C(=O)O (plate: PM7) | 8860 (active) |
| CC[C@H](C)[C@H](N)C(=O)N[C@@H](CO)C(=O)O (plate: PM6) | 6110 (active) |
| CSCCC(N)C(=O)NC(CCSC)C(=O)O (stereo not drawn) (plate: PM7) | 0 |
| C[C@H](N)C(=O)N[C@H](C(=O)O)[C@@H](C)O (plate: PM6) | 6750 (active) |
| NC(=O)C[C@H](NC(=O)[C@@H]1CCCN1)C(=O)O (plate: PM8) | 12900 (active) |
| N[C@@H](Cc1ccc(O)cc1)C(=O)N[C@@H](Cc1c[nH]c2ccccc12)C(=O)O (plate: PM7) | 3280 (active) |
| CSCC[C@H](N)C(=O)N[C@@H](CC(C)C)C(=O)O (plate: PM7) | 2580 (active) |
| CSCC[C@H](N)C(=O)N[C@H](C(=O)O)[C@@H](C)O (plate: PM8) | 4350 (active) |
| C[C@@H](O)[C@H](N)C(=O)N1CCC[C@H]1C(=O)O (plate: PM7) | 13000 (active) |

The compounds below were run on Pseudomonas aeruginosa PA14 dppBCDF deletion mutant (assay: respiration area under curve with compound as sole nitrogen source, 24 h (OmniLog AUC (arbitrary units)); higher = more respiration / better utilisation as nitrogen source, active = 2000 or more; extreme values may be limits of the assay).
Protocol: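 Biolog Phenotype MicroArray plates PM6-PM8: each di/tripeptide is the sole nitrogen source. Tetrazolium reduction was read in the OmniLog every 15 min for 24 h at 37°C and summarised as area under the respiration curve (arbitrary units). Values below 2000 count as no respiration. Strain is the dipeptide ABC transporter deletion mutant.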

| SMILES | respiration area under curve |
| --- | --- |
| NC(=O)CC[C@H](NC(=O)[C@@H](N)CC(=O)O)C(=O)O (plate: PM8) | 5.25 |
| NC(=O)CC[C@H](NC(=O)[C@@H](N)CCCN=C(N)N)C(=O)O (plate: PM6) | 9270 (active) |
| C[C@@H](N)C(=O)NCC(=O)O (plate: PM8) | 0 |
| CC(C)C[C@H](N)C(=O)N[C@H](C(=O)O)C(C)C (plate: PM7) | 9340 (active) |
| CC[C@H](C)[C@H](NC(=O)CNC(=O)CN)C(=O)O (plate: PM8) | 1 |
| NCC(=O)N1CCC[C@H]1C(=O)O (plate: PM6) | 0 |
| C[C@H](N)C(=O)N[C@@H](CC(=O)O)C(=O)O (plate: PM8) | 2510 (active) |
| NC(N)=NCCC[C@H](NC(=O)[C@@H](N)CCCN=C(N)N)C(=O)O (plate: PM6) | 9250 (active) |
| CC(C)[C@H](N)C(=O)N[C@H](C(=O)O)C(C)C (plate: PM7) | 1580 |
| N[C@@H](CC(=O)O)C(=O)NCC(=O)O (plate: PM8) | 0 |
| N[C@@H](CO)C(=O)N[C@@H](Cc1ccc(O)cc1)C(=O)O (plate: PM7) | 1890 |
| O=C(O)CC(NC(=O)C1CCCN1)C(=O)O (stereo not drawn) (plate: PM7) | 0 |
| NC(N)=NCCC[C@H](N)C(=O)N[C@@H](CC(=O)O)C(=O)O (plate: PM6) | 7880 (active) |
| N[C@@H](Cc1c[nH]c2ccccc12)C(=O)N[C@@H](Cc1c[nH]c2ccccc12)C(=O)O (plate: PM7) | 436 |
| C[C@@H](NC(=O)CN)C(=O)O (plate: PM8) | 0 |
| CC(C)C[C@H](NC(=O)[C@@H]1CCCN1)C(=O)O (plate: PM7) | 626 |
| CC(C)[C@H](NC(=O)[C@@H](N)CCCN=C(N)N)C(=O)O (plate: PM6) | 7970 (active) |
| N[C@@H](CO)C(=O)N[C@@H](CO)C(=O)O (plate: PM7) | 988 |
| CC[C@H](C)[C@H](N)C(=O)N[C@@H](CO)C(=O)O (plate: PM6) | 156 |
| CSCCC(N)C(=O)NC(CCSC)C(=O)O (stereo not drawn) (plate: PM7) | 0 |
| C[C@H](N)C(=O)N[C@H](C(=O)O)[C@@H](C)O (plate: PM6) | 1650 |
| NC(=O)C[C@H](NC(=O)[C@@H]1CCCN1)C(=O)O (plate: PM8) | 5910 (active) |
| N[C@@H](Cc1ccc(O)cc1)C(=O)N[C@@H](Cc1c[nH]c2ccccc12)C(=O)O (plate: PM7) | 1770 |
| CSCC[C@H](N)C(=O)N[C@@H](CC(C)C)C(=O)O (plate: PM7) | 247 |
| CSCC[C@H](N)C(=O)N[C@H](C(=O)O)[C@@H](C)O (plate: PM8) | 211 |
| C[C@@H](O)[C@H](N)C(=O)N1CCC[C@H]1C(=O)O (plate: PM7) | 0 |
